Test results published in PubChem BioAssay AID624330 (Southern Research Specialized Biocontainment Screening …, 2012).
About 2,100 (0.62%) of roughly 340,000 compounds were called active.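 Rule for the calls: active = first-screen hits whose inhibition reached a set limit at any dose in the follow-up dose series; inconclusive = inhibition above the set first-screen limit but never retested; inactive = the rest.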 A selection follows. Entries with a potency or affinity are not part of this list.

target: Rac GTPase-activating protein 1 (Homo sapiens) (UniProt Q9H0H5); assay: blockers of MgcRacGAP-driven Rac1 GTP hydrolysis – biochemical, ADP Hunter fluorescence, primary and confirmatory, confirmation (AID 624330); conditions: MgcRacGAP-stimulated Rac1 GTP hydrolysis, at 30 µM, hits give high values, GST-tagged Rac1 F28L mutant substrate;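 note: fluorescence reports GDP produced by GAP-driven GTP hydrolysis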
Sequence (Q9H0H5 whole entry, looked up): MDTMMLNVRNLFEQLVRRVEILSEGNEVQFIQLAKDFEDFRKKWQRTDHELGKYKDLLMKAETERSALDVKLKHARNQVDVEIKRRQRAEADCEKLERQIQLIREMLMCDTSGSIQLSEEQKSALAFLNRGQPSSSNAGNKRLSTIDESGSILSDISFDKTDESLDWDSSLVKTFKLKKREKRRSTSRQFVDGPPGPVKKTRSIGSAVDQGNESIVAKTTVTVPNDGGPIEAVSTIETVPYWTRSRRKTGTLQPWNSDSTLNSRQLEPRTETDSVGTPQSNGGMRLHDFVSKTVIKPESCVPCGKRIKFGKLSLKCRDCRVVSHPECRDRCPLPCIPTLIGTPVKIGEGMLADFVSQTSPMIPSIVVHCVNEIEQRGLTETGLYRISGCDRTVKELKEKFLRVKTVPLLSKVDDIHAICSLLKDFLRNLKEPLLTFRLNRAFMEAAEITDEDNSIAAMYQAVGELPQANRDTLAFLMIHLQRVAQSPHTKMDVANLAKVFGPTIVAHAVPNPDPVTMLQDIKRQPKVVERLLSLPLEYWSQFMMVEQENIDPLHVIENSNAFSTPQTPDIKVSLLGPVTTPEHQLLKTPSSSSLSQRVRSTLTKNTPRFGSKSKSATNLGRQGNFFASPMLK

inhibition, inactive:
Cc1[nH]c(-c2ccc(F)cc2)cc1C(=O)N1CCN(c2cccc(Cl)c2)CC1 21.1%, COC(=O)Cn1ccc(N(C)C)c(C#N)c1=O -1.06%, CCOC(=O)N1CCN(Cc2nc(-c3ccc(Cl)cc3)no2)CC1 0.28%, CC(C)Oc1cccc(C(=O)NC(=S)Nc2ccc(Cl)c(C(=O)O)c2)c1 0.71%, O=C(CCNC(=O)C1CCN(S(=O)(=O)c2ccc(F)cc2)CC1)NCCc1ccc(Cl)cc1 1.71%, CCCN(CC(=O)Nc1ccc(F)c(F)c1F)C(=O)c1ccc2c(=O)n3c(nc2c1)CCC3 1.86%, CC1(Cc2cn(CCC#N)c3ccccc23)OCCO1 15.8%, N#CCCn1cc(CNC2CCC(O)CC2)c2ccccc21 (configuration not stated) 3.99%, CCCCCC(=O)NC(NC(=S)NC1CCS(=O)(=O)C1)C(Cl)(Cl)Cl (configuration not stated) 8.9%, Cc1cccc(OCCSc2nc(N)cc(N)n2)c1 25.9%, O=[N+]([O-])c1ccc(C=NNc2ccccc2)cc1 0.7%, O=C(N/N=C/c1ccc[nH]1)c1ccc([N+](=O)[O-])cc1 13.2%, Nc1c(N(CCO)C(=O)C2CCCC2)c(=O)[nH]c(=O)n1Cc1ccccc1 2.35%, Cc1cc(C)cc(NC(=O)C2(c3ccccc3)CC2(Cl)Cl)c1 (configuration not stated) 8.14%, COc1ccc(/C=N/N2CCN(C3c4ccccc4-c4ccccc43)CC2)cc1O 11.6%, CN(C(=O)CSc1nc2[nH]ncc2c(=O)[nH]1)c1ccccc1 2.08%, Oc1c(Br)cc(Br)cc1C=Nc1ccc2[nH]ncc2c1 17.9%, Cc1ccc(O)c(/C=N/NC(=O)c2[nH]ncc2Br)c1 0.98%, COc1cccc(N=Cc2ccc(O)cc2O)c1 8.51%, C=CCOc1ccc(C=Nc2ccc(OC)cc2)c(O)c1 12%, Brc1ccc2[nH]ncc2c1 3.94%, CC1(C)CC(=O)C(C=Nc2ccc3[nH]ncc3c2)=C(O)C1 6.45%, CCOC(=O)c1nc(NNC(C)=O)sc1C 0.96%, Cc1nc2nc(-c3cccs3)[nH]c2cc1Br 10.5%, Cc1cccc(NC(=O)c2nc(-c3ccccc3)n(-c3ccccc3)n2)c1C 10.4%, Cc1nnc(CN(C)C(=O)CC2C(=O)NCCN2Cc2ccccc2C)o1 (configuration not stated) -0.43%, Cc1nc(CNS(=O)(=O)c2cc(C)c(C)cc2C)cs1 10.2%, Nc1ccc(SCc2cccnc2)cc1 14%, CC(C)(C)OC(=O)N1CCN(C(=O)c2[nH]cnc2C(=O)Nc2ccc(Cl)cc2)CC1 8.41%, O=C(NCc1cccnc1)C1CCN(S(=O)(=O)c2cccs2)CC1 8.85%, CC(=O)Nc1ccc(S(=O)(=O)N[C@@H](C)C(=O)OCc2ccc(Cl)cc2)cc1 3.47%, Cc1ccc(NC(=O)COC(=O)C(NS(=O)(=O)c2ccc(Cl)cc2)C(C)O)cc1 (configuration not stated) 4.48%, CC(=O)N(C)c1ccc(NS(=O)(=O)c2cc(Cl)ccc2Cl)cc1 11.1%, Cc1ccc(S(=O)(=O)Nc2ccc(N(C)S(=O)(=O)c3ccc(C)cc3)cc2)cc1 3.88%, O=S(=O)(Nc1ccncc1)c1ccc(Cl)cc1 2.85%, CN(C)c1ccc(S(=O)(=O)c2ccc(Cl)cc2)cc1 -2.71%, CSc1ccc(S(=O)(=O)Nc2ccc(S(=O)(=O)Nc3ccc(C)cc3)cc2)cc1 8.03%, CCN(c1ccc(NS(=O)(=O)c2cc(Cl)ccc2Cl)cc1)C(C)C 10.2%, O=C(CCSc1ccc(Cl)cc1)NCc1ccccn1 14.8%, CC(=O)CC(=O)Nc1ccc(Cl)cn1 4.78%, CCOC(=O)N1CCC(N2CCN(S(=O)(=O)c3ccc([N+](=O)[O-])cc3)CC2)CC1 30.9%, COc1ccc2nc(NC(=O)CSc3cn[nH]n3)sc2c1 6.06%, Nc1ccccc1NC(=O)NC(=O)c1ccccc1 12.1%, COC(=O)Cn1cc(/C=N/NC(=O)COc2cccc3cccnc23)c2ccccc21 5.77%, Cc1cc(C(=O)Nc2sccc2C#N)c2ccccc2n1 12%, Cn1nnc(NC(=O)c2ccc(Br)o2)n1 11.1%, COCc1ccc(CN2CCC(N3CCC(C(=O)N4CCCC4)CC3)CC2)o1 1.64%, CN(CC(=O)Nc1ccc(F)cc1)C(=O)c1cccc(NS(=O)(=O)c2ccccc2)c1 5.16%, COCCCNC(=O)/C(C#N)=C/c1c(N2CCN(c3ccccc3)CC2)nc2c(C)cccn2c1=O 10.4%, COCCNC(=O)/C(C#N)=C/c1c(N2CCN(c3ccc(OC)cc3)CC2)nc2c(C)cccn2c1=O 31.4%, OCCNCc1c(OCc2ccc(Cl)cc2)ccc2ccccc12 8.81%, CCc1ccc(NC(=O)CCNC(=O)Cn2cnc3ccccc3c2=O)cc1 9.24%, COc1ccc(-n2c(C)cc(/C=C3\C(=N)N4N=C(CC(=O)N5CCOCC5)SC4=NC3=O)c2C)c(OC)c1 -2.43%, Cc1cc(-c2ccccc2)n2ncnc2n1 6.89%, Cc1cc(-c2ccc3ccccc3c2)n2ncnc2n1 -7.09%, COc1ccc(NC(=O)CCCc2ccccc2)c(OC)c1 6.75%, CNC(=O)CC1C(=O)N(Cc2ccccc2)C(=S)N1NC(=O)c1cccc(F)c1 (configuration not stated) -0.78%, COCCn1c(CN2CCc3ccccc3C2)nc2c1c(=O)n(C)c(=O)n2C 7.99%, CCCc1nc2ccccc2n1CCOc1ccccc1 3.33%, COc1ccc(/C=N/NC(=O)C(=O)NCc2cccnc2)cc1OC -5.14%, CCOc1cc(/C=C(\C#N)C(=O)Nc2ccccn2)ccc1O 12.8%, N#C/C(=C/c1cccc(O)c1)C(=O)NCc1ccc(Cl)cc1 24.4%, CCOc1cc(/C=C(\C#N)C(=O)NCC2CCCO2)ccc1OCC(N)=O (configuration not stated) 4.74%, COc1cc(/C=N/NC(=O)C(=O)NCc2cccnc2)ccc1O 25.4%, COc1ccc(/C=C(\C#N)C(=O)NCc2cccnc2)cc1OC 0.52%, N#C/C(=C/c1ccc(O)cc1)C(=O)NCc1ccc(Cl)cc1 3.42%, CCOc1ccc(/C=C(\C#N)C(=O)NCC2CCCO2)cc1OCC (configuration not stated) -2.79%
